Data published in PubChem BioAssay.
Inconclusive results are not listed. The source made the active and inactive calls.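 Rule for the calls, unless noted: active = at least 20% inhibition of 6-phosphogluconate dehydrogenase activity; inactive = the rest.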

What was measured:
[1] = stimulators of insulin release from INS-1E, primary screen, cell-based, 5 mM glucose, NPC library (AID 1117329;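 active = compound raises insulin release from rat beta cells at 5 mM glucose, no numeric limit stated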); settings: rat INS-1E insulin secretion, at 10 µM, stronger effect = higher value
[2] = growth inhibition of GSK3B-pretreated HCT116 cells – cell-based, CellTiter-Glo, 0.2 to 20 µM (AID 1117336;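 active = compounds lowering colon cancer cell viability after pretreatment blocking the GSK3B kinase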); settings: HCT116 viability after GSK3B inhibitor, at 20 µM, stronger effect = higher value
[3] = inhibition of endothelial tube formation, primary screen, imaging, VEGF stimulated, CD31 staining, tube area, NPC library (AID 1117340;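 active = compound that reduces growth-factor-driven endothelial tube area in a mixed cell culture, no cutoff stated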); settings: VEGF-stimulated ADSC/ECFC co-culture, at 10 µM, stronger effect = higher value
[4] = GLP1 release stimulators, primary, NCI-H716, NPC library (AID 1117341;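 active = compound raises GLP1 secretion from the human gut endocrine cells, with no numeric limit stated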); settings: NCI-H716 cells, at 10 µM, stronger effect = higher value
[5] = HCT116 colon cancer cell growth inhibition, primary screen, CellTiter-Glo luminescence, NPC library (AID 1117342;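 active = compounds that lower survival of HCT116 colon cancer cells in the luminescence readout, no numeric limit stated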); settings: at 20 µM (top of the series)
[6] = reduced SW480 viability measured with CellTiter-Glo, NPC library, primary (AID 1117343;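 active = compounds that lower viability of the colon cancer cells in the luminescence readout, with no numeric limit stated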); settings: CellTiter-Glo luminescence; at 20 µM (top of the series)
[7] = NPC library primary testing for decreased DLD-1 cell viability via CellTiter-Glo (AID 1117346;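 active = compounds that lower survival of DLD-1 colon cancer cells in the luminescence readout, no cutoff given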); settings: DLD-1 viability, CellTiter-Glo luminescence; at 20 µM (top of the series)
[8] = molecular target: 6-phosphogluconate dehydrogenase, decarboxylating (Homo sapiens) (UniProt P52209); assay: inhibition of human phosphogluconate dehydrogenase – biochemical, recombinant enzyme, NADPH absorbance, primary screen (AID 1159550); settings: recombinant 6PGD, NADPH absorbance 341 nm; at 10 µM; stronger effect = higher value
[9] = EMT-state selective cytotoxicity in co-culture – imaging, PC-3E GFP, TEM4-18 mCherry, primary screen (AID 1345086;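 active = compounds killing one labelled cell type while sparing the other, by normalised counts and ratio limits, not self-fluorescent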;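 for all read-outs here: cells exposed to compound for 72 h before imaging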;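 for red/green cell ratio (normalised): normalised mesenchymal count divided by normalised epithelial count so high means epithelial killing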); settings: PC-3E GFP / TEM4-18 mCherry co-culture, imaging cell counts, at 1 µM; for red/green cell ratio (normalised): actives lie on both sides, counts scaled to control wells, 1 = unselective
[10] = test system: Aerobactin synthetase IucA (Klebsiella pneumoniae); assay: inhibition of K. pneumoniae IucA enzyme – biochemical, Tocris library, absorbance (AID 1345561; call rule not given here;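 note: 100% = enzyme without compound and 0% = no enzyme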); settings: purified IucA enzyme assay, absorbance (OD) read-out; stronger effect = lower value;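 tested at 8 µM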
[11] = viability loss in pontine glioma line – cell-based, SU-DIPG-XIII, MIPE4.0, CellTiter-Glo, qHTS, dose response (AID 1347061; cut-off not given, nearly all actives have AC50 up to about 37 µM;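 note: cells exposed to compound for 48 hours before readout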); settings: CellTiter-Glo ATP luminescence
[12] = viability loss in pontine glioma line – cell-based, SU-DIPG-XVII, MIPE5.0, CellTiter-Glo, qHTS, dose response (AID 1347060; cut-off not given, nearly all actives have AC50 up to about 26 µM); settings: CellTiter-Glo ATP luminescence
[13] = viability loss in pontine glioma line – cell-based, SU-DIPG-XIII, MIPE5.0, CellTiter-Glo, qHTS, dose response (AID 1347064; cut-off not given, nearly all actives have AC50 up to about 23 µM); settings: CellTiter-Glo ATP luminescence
[14] = measured here: epithelial PC-3E GFP cell survival
[15] = measured here: mesenchymal TEM4-18 mCherry cell survival

Sequence of 6-phosphogluconate dehydrogenase, decarboxylating (Homo sapiens) (P52209 whole entry, looked up): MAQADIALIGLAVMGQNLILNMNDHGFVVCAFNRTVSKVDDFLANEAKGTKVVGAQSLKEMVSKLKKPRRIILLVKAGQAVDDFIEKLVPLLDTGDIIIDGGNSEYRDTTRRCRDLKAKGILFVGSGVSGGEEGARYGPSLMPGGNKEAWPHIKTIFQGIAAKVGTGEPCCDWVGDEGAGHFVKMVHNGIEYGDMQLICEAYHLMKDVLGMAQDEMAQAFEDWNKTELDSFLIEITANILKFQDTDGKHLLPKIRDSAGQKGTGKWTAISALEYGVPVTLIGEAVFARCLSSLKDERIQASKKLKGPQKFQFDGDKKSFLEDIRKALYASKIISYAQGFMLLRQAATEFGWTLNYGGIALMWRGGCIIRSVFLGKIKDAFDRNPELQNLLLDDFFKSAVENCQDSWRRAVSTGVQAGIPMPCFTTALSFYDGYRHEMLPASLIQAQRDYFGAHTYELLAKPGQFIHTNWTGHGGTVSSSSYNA

SMILES	insulin secretion stimulation [1]	viability decrease [2]	tube area decrease [3]	GLP1 secretion stimulation [4]	inhibition of viability [5]	viability decrease (inhibition) [6]	viability decrease (inhibition) [7]	inhibition [8]	red/green cell ratio (normalised) [9]	normalised cell number [9, 14]	normalised cell number [9, 15]	remaining activity [10]	outcome [11]	outcome [12]	outcome [13]
CN1CCC[C@@H]1CCO[C@](C)(c1ccccc1)c1ccc(Cl)cc1	1.3% (inactive)	25.3% (inactive)	55% (active)	10.3% (inactive)	78.8% (active)	113% (active)	86.8% (active)	12.4% (inactive)	1.23 (inactive)	1.06	1.3	109% (inactive)	inactive		
CCCCC(CC)CN1CN(CC(CC)CCCC)CC(C)(N)C1 (stereo not drawn)	6.1% (inactive)	79.6% (active)	16% (inactive)	53.9% (active)	102% (active)	145% (active)	105% (active)	-10.4% (inactive)	1.02 (inactive)	0.84	0.85				
CC1(C)OC(=O)NC1=O	0.6% (inactive)	-28.6% (inactive)	2.9% (inactive)	-6.6% (inactive)	17.4% (inactive)	11.1% (active)	-3.2% (inactive)	10.2% (inactive)	1.18 (inactive)	1.2	1.41				
Cc1nc2sccn2c(=O)c1CCN1CCC(=C(c2ccc(F)cc2)c2ccc(F)cc2)CC1	2% (inactive)	86.2% (active)	28.7% (inactive)	10.9% (inactive)	90.6% (active)	133% (active)	105% (active)	13.5% (inactive)	1.18 (inactive)	1.16	1.38	122% (inactive)			
CN1CCN(CC(=O)N2c3ccccc3C(=O)Nc3cccnc32)CC1	-1.3% (inactive)	-6.7% (inactive)	7.8% (inactive)	-0.5% (inactive)	-2.2% (inactive)	-14.1% (inactive)	5.4% (inactive)	7.85% (inactive)	0.9 (inactive)	1.08	0.97				
O=c1c(O)c(-c2ccc(O)c(O)c2)oc2cc(O)cc(O)c12	-2.9% (inactive)	81.4% (active)	42.7% (active)	5.9% (inactive)	4.5% (inactive)	70.2% (active)	46.2% (inactive)	26.1% (active)	0.91 (inactive)	1.15	1.04	113% (inactive)		inactive	inactive
C[C@](N)(Cc1ccc(O)cc1)C(=O)O	-0.1% (inactive)	0.3% (inactive)	-8.2% (inactive)	1.3% (inactive)	-15.1% (inactive)	42.1% (inactive)	-1.1% (inactive)	-7.56% (inactive)	0.89 (inactive)	1.18	1.05				
